Screening data from PubChem BioAssay.
PAX8 reporter: inhibitors of PAX8-driven TPO luciferase reporter, primary screen, RMG-I cells, single concentration; hit rate 1.2% among 360,000; inhibition, % at 12.6 µM; AID 652154, 2013; SteadyGlo, 24 h;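 active = mean replicate inhibition at least 60% with every replicate also reaching 60%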;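 also: luciferase light reporting Pax8 driven TPO promoter activity; plate controls were median of neutral control wells for no effect and mitoxantrone controls for full effect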
FXN GAA850 act: FXN promoter activators, primary screen, cell-based, luciferase luminescence, HEK293 lucGAA850 | HEK293 lucGAA850 FXN promoter luciferase reporter, 24 h; percent of 10 µM SAHA response | activation, % at 6 µM | hit rate 0.56% among 360,000 | AID 540364, 2011;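 active = activation above the average of all compounds screened plus 3 SD, cutoff fixed separately per campaign, cut at about 7.5% in these data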;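 also: 0% = DMSO wells and 100% = 10 µM SAHA wells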
EWS-Fli block: EWS/Fli-driven NR0B1 reporter inhibitors, primary screen, A673 cells, NR0B1 luciferase, luminescence, MLPCN library. viability-normalised. inhibition, % at 12.6 µM. hit rate 0.67% among 350,000. AID 651661, 2012;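 active = mean inhibition of at least 50% after viability correction, with every replicate also passing that limit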;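 also: firefly luciferase signal divided by Alamar Blue viability fluorescence both relative to DMSO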
F508del corr: F508del CFTR correction, initial screen, CFBE line, single point | CFBE cells, YFP halide quenching; stimulated with forskolin plus potentiator P3; % fluorescence drop versus neutral controls | hit rate 0.36% among 350,000 | activity (quench increase), % at 7.58 µM;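 active = mean added fluorescence quench of at least 8% versus neutral control, with both replicates also reaching 8%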;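 also: cells transiently co-express mutant CFTR-F508del with the halide-sensitive YFP; corrector assay measuring rescue of mutant channel to the surface after 24 h compound exposure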
Env fusion inh: inhibitors of HIV-1 Env-driven cell-cell fusion, primary screen, HeLa-JRFL effector, CEM21 target cells, luciferase; inhibition, % at 12.3 µM; hit rate 1.1% among 360,000; AID 651610, 2012;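 active = mean replicate inhibition score of at least 50 and every replicate individually at or above 50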;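 also: 0% = plate neutral controls and 100% = maraviroc near 300 nM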
The depositor's hits bear a star; [ ] = another dose, or the depositor's remark. In the library only some 2.5% were active in any assay of this set; here they are far more common.

What do the screens show for `CCOc1ccccc1-c1cc(C(=O)N/N=C/c2cccnc2)c2ccccc2n1`?
PAX8 reporter: -1; FXN GAA850 act: -2; EWS-Fli block: 0; F508del corr: 0; Env fusion inh: 11

How did CCN1/C(=C/c2ccc3cc(C)ccc3[n+]2CC)Sc2cc(C)ccc21 do in these assays?
PAX8 reporter: 89*; FXN GAA850 act: -9; EWS-Fli block: 59*; F508del corr: -2; Env fusion inh: 46

What do the screens show for `C=CCn1c(COc2ccc(Cl)cc2)nnc1SCc1ccc(C#N)cc1`?
FXN GAA850 act: 4; Env fusion inh: 58*

Results for CCOc1ccc(CCNC(=O)CSc2nnnn2C)cc1OCC ?
PAX8 reporter: 9; FXN GAA850 act: 0; EWS-Fli block: 6; F508del corr: -1; Env fusion inh: -10

What do the screens show for `CC(NC(=O)Cc1cccs1)C(c1cccs1)N1CCN(c2ccccc2F)CC1` (stereo not drawn)?
FXN GAA850 act: 3; Env fusion inh: 62*

What do the screens show for `CCNS(=O)(=O)c1ccc(CCC(=O)N2CCN(Cc3ccccc3)CC2)cc1`?
PAX8 reporter: 3; FXN GAA850 act: -1; EWS-Fli block: 12; F508del corr: 2; Env fusion inh: -5

What do the screens show for `CCOc1ccc(NC(=O)c2ccc(F)c(S(=O)(=O)N3CCCC3)c2)cc1`?
PAX8 reporter: 15; FXN GAA850 act: -1; EWS-Fli block: 1; F508del corr: 0; Env fusion inh: 14

How did O=C(c1cc(-c2cccs2)on1)N1CCN(C(c2ccccc2)c2ccccc2)CC1 do in these assays?
PAX8 reporter: 99*; FXN GAA850 act: 0; Env fusion inh: 12

How did C[C@@H]1CN([C@H](C)CO)S(=O)(=O)c2ccc(C#Cc3cccnc3)cc2O[C@H]1CN(C)C(=O)Nc1ccc2c(c1)OCO2 do in these assays?
PAX8 reporter: -1; EWS-Fli block: 22; Env fusion inh: -8[16.7 µM]

How did CCCN1[C@@H]2c3ccc(-c4ccncc4)c(=O)n3C[C@@H]2[C@@H](CO)[C@@H]1C(=O)N1CCOCC1 do in these assays?
PAX8 reporter: 1; EWS-Fli block: -10; F508del corr: -2

What do the screens show for `CC(=O)C1=C(C)N(Cc2ccc(Br)cc2)C(=S)NC1c1cccc(Cl)c1` (stereo not drawn)?
PAX8 reporter: 24; EWS-Fli block: 10; F508del corr: -1; Env fusion inh: 70*

How did CC(C)NC(=O)Nc1ccc2c(c1)C(=O)N([C@H](C)CO)C[C@H](C)[C@H](CN(C)CC1CCCCC1)OCCCC[C@H](C)O2 do in these assays?
PAX8 reporter: 8; F508del corr: 2; Env fusion inh: -22[16.7 µM]

Results for CC(C)CC#Cc1ccc2c(c1)O[C@H](CN(C)Cc1ccc(F)cc1)[C@H](C)CN([C@H](C)CO)S2(=O)=O ?
PAX8 reporter: 76*; EWS-Fli block: 36; F508del corr: -1; Env fusion inh: 19[16.7 µM]

What do the screens show for `CC(C)(C)NC(=O)C(c1ccncc1)n1c(=O)c(-c2cc3ccccc3[nH]2)nc2ccccc21` (stereo not drawn)?
PAX8 reporter: -19; EWS-Fli block: -13; F508del corr: 1; Env fusion inh: 58*

What do the screens show for `COc1ccc(C2C3=C(COC3=O)Oc3cc4c(cc32)OCO4)cc1OC` (stereo not drawn)?
PAX8 reporter: -28; FXN GAA850 act: -2; EWS-Fli block: 17; F508del corr: 9.6*; Env fusion inh: -2

What do the screens show for `COc1ccc(S(=O)(=O)Nc2ccc3c(c2)CC(=O)N([C@@H](C)CO)C[C@H](C)[C@H](CN(C)S(=O)(=O)c2cccs2)O3)cc1`?
PAX8 reporter: -25; EWS-Fli block: 13; F508del corr: 0; Env fusion inh: 80*[16.7 µM]

Results for CCOC(=O)COc1nc2c(c(-c3ccco3)c1C#N)CCc1ccccc1-2 ?
PAX8 reporter: 12; FXN GAA850 act: 0; EWS-Fli block: -12; F508del corr: 4; Env fusion inh: 57*

What do the screens show for `CC(=O)NCc1ccc(-c2nc3ccccc3s2)cc1`?
PAX8 reporter: -83; FXN GAA850 act: 3; EWS-Fli block: -15; F508del corr: -4; Env fusion inh: -78

What do the screens show for `COc1ccccc1[C@@H]1C(c2ccccc2)=NN(c2ccccc2)[C@H]1C(=O)N1CCOC1=O`?
PAX8 reporter: 5; FXN GAA850 act: -1; EWS-Fli block: 5; F508del corr: 2; Env fusion inh: 37

What do the screens show for `CCN(CC)c1ccc(/C=N/NC(=O)c2ccccn2)cc1`?
PAX8 reporter: -51; FXN GAA850 act: 2; EWS-Fli block: -30; F508del corr: 2; Env fusion inh: -55

How did C[C@H](CO)N1C[C@H](C)[C@@H](CN(C)S(=O)(=O)c2ccccc2)Oc2ccc(NC(=O)Nc3ccccc3)cc2CC1=O do in these assays?
PAX8 reporter: -27; EWS-Fli block: -14; F508del corr: -2; Env fusion inh: -11[16.7 µM]

How did COC(=O)C[C@H]1CC[C@@H]2[C@@H](COc3ccc(NC(=O)Nc4ccc(C#N)cc4)cc3C(=O)N2C)O1 do in these assays?
PAX8 reporter: -4; EWS-Fli block: -6; F508del corr: 1; Env fusion inh: 15[16.7 µM]

What do the screens show for `CC=Cc1ccc2n(c1=O)C[C@H]1[C@H](CO)[C@@H](C(=O)NCC3CC3)[C@@H]2N1C(=O)c1ccccc1` (mixture of isomers)?
PAX8 reporter: -4; EWS-Fli block: -1; F508del corr: 2

What do the screens show for `CC(C)CNC(=O)N1c2ccccc2Sc2ccccc21`?
PAX8 reporter: 13; FXN GAA850 act: 1; EWS-Fli block: 8; F508del corr: -1; Env fusion inh: 11

Results for CC[C@]12c3[nH]c4ccc(Cl)cc4c3CCN1C(=O)[C@@H](CC(=O)NC/C=C(\C)CCC=C(C)C)C[C@@H]2C(=O)N1CCN(C(=O)c2ccco2)CC1 ?
PAX8 reporter: 82*; FXN GAA850 act: -4; EWS-Fli block: 19; F508del corr: 4; Env fusion inh: -34

What do the screens show for `COn1c(SCc2ccc(C)cc2C)nc2ccccc2c1=O`?
FXN GAA850 act: 1; Env fusion inh: 57*

How did Cn1c(CCN2CCCC2)nc2cc(NS(=O)(=O)c3ccc(F)cc3)ccc21 do in these assays?
PAX8 reporter: 84*; FXN GAA850 act: 1; EWS-Fli block: -2; F508del corr: 0; Env fusion inh: 8

Results for O=C(Nc1ccc(F)cc1)N1C[C@@H]2[C@H](c3ccccc31)[C@@H](CO)N2C(=O)c1ccccc1 ?
PAX8 reporter: 4; EWS-Fli block: -1; F508del corr: 3

What do the screens show for `CC(=O)NC[C@@H]1[C@@H](c2ccc(-c3cccc(F)c3)cc2)[C@@H](CO)N1C(C)=O`?
PAX8 reporter: 9; EWS-Fli block: -3; F508del corr: 0
